Measles CPE: protection of cells from measles virus. hit rate 1.5% among 140,000. protection (pct of control), % at 4 µM. AID 841. Measles virus-infected cells, CPE protection, absorbance; in the data active = protection mostly above about 24%, no sharp cut-off; inactive = mostly below about 26%
Insulin prom inh: TRM-6 insulin promoter activity inhibition; AID 1273; hit rate 0.9% among 130,000; inhibition, % at 2 µM; TRM-6 cells (human fetal islet line), insulin promoter-eGFP reporter, imaging; reporter expression induced with tamoxifen;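 active = inhibition above the mean plus 3 SD, with well images judged a real hit on visual review, cut at about 60% in these data, passing the limit was not always enough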
SDO1 yeast rescue: sdo1-depleted yeast growth rescue | hit rate 0.21% among 140,000 | AID 817 | z-score at 10 µM | S. cerevisiae sdo1-depleted JHY4D growth rescue, OD600 30 h; active compounds read high; pdr5 snq2 efflux-pump mutant strain;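 active = z-score above 3 at both the 24 hr and the 30 hr optical density reads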
ROMK mod: human ROMK K+ channel modulation, primary screen; B-score at 10 µM; P48048; hit rate 2% among 130,000; Tet-inducible ROMK, thallium flux fluorescence; actives lie on both sides; AID 1918;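 active = signal ratio slope over the read window, or its plate-corrected B-score, at least 3 SD from the plate mean, either direction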;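 also: B-score of the F/F0 ratio slope over 7 to 12 s after thallium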
Target sequence (P48048 whole entry, looked up): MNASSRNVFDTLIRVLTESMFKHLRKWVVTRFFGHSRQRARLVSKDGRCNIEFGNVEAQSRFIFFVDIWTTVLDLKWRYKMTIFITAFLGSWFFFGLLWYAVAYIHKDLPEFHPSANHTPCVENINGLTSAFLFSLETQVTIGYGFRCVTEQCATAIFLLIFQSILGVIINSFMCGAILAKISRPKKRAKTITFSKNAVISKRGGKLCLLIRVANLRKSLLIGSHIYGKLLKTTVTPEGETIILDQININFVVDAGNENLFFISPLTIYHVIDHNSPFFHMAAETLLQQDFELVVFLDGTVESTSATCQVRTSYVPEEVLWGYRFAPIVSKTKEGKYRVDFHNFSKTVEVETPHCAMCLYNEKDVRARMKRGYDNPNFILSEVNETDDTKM
A number is an active result. Shown are actives, neighbours in structure and some others; about 3% of the full set was active somewhere.

How did CN(C)C(C)(C)C#CCCCCC#CC(C)(C)N(C)C do in these assays?
Measles CPE: inactive; Insulin prom inh: 71; SDO1 yeast rescue: inactive

What do the screens show for `CCc1cccc(NC(=O)Cn2cccc2)c1`?
Measles CPE: 50; SDO1 yeast rescue: inactive; ROMK mod: inactive

Results for COc1ccc(/C=C/C(=O)CC(O)(c2ccccc2)C(F)(F)F)cc1 (configuration not stated) ?
Measles CPE: inactive; Insulin prom inh: 84.6; SDO1 yeast rescue: inactive

How did Cc1ccc(-c2nn(-c3cc(Cl)ccc3[N+](=O)[O-])c(=O)c3ccccc23)cc1C do in these assays?
Measles CPE: inactive; Insulin prom inh: inactive; SDO1 yeast rescue: inactive

What do the screens show for `CCN1CCN(CC(=O)Nc2c(C(=O)OC)[nH]c3cccc(Cl)c23)CC1`?
Measles CPE: inactive; Insulin prom inh: 78.6; SDO1 yeast rescue: inactive; ROMK mod: inactive

What do the screens show for `CCCCn1c(N(CCOC(C)=O)C(C)=O)nc2ccccc21`?
Measles CPE: inactive; Insulin prom inh: 89; SDO1 yeast rescue: inactive; ROMK mod: inactive

How did CN1CSC2=C(C#N)C(c3cccc(OCc4ccccc4)c3)CC(=O)N2C1 (configuration not stated) do in these assays?
Measles CPE: 63; SDO1 yeast rescue: inactive

What do the screens show for `Cc1ccc(NC(=O)c2ccc(CSc3nnc(-c4ccncc4)n3C)cc2)c(C)c1`?
Measles CPE: 100; Insulin prom inh: inactive; SDO1 yeast rescue: inactive

How did COc1ccc(N(C(=O)Cc2cccs2)C(C(=O)NC2CCCCC2)c2cccn2C)cc1OC (configuration not stated) do in these assays?
Measles CPE: inactive; Insulin prom inh: inactive; SDO1 yeast rescue: inactive; ROMK mod: -3.9

How did Cc1cc(C(=O)Cn2cncn2)c(C)n1CCc1ccc(F)cc1 do in these assays?
Measles CPE: 68; Insulin prom inh: inconclusive; SDO1 yeast rescue: inactive

Results for O=C(Cc1ccc([N+](=O)[O-])cc1)Nc1cccc(C(F)(F)F)c1 ?
Measles CPE: 73; SDO1 yeast rescue: inactive

Results for O=C(O)CC(Cc1ccc(Cl)cc1)C(=O)NCc1ccccc1 (configuration not stated) ?
Measles CPE: inactive; Insulin prom inh: inactive; SDO1 yeast rescue: inactive

What do the screens show for `Cn1cc(SCC(=O)O)c2ccccc21`?
Measles CPE: inactive; Insulin prom inh: 83; SDO1 yeast rescue: inactive; ROMK mod: inactive

How did CCN(c1ccccc1)S(=O)(=O)c1ccc(OC)c(OC)c1 do in these assays?
Measles CPE: inactive; SDO1 yeast rescue: inactive; ROMK mod: inactive

What do the screens show for `C=CCn1c(N2CCN(c3ccc(OC)cc3)CC2)nc2c1c(=O)[nH]c(=O)n2C`?
ROMK mod: inactive

How did Cc1n[nH]c(C)c1CCC(=O)N/N=C/C=C/c1ccccc1 do in these assays?
Measles CPE: inactive; Insulin prom inh: inactive; SDO1 yeast rescue: inactive; ROMK mod: inactive

How did CC1CC(=O)c2cnc(NCC3CCCO3)nc2C1 (configuration not stated) do in these assays?
Measles CPE: inactive; Insulin prom inh: inactive; SDO1 yeast rescue: inactive

Results for COc1cccc(C2C(C(=O)OCc3ccccc3)=C(C)Nc3ncnn32)c1OC (configuration not stated) ?
Measles CPE: inactive; SDO1 yeast rescue: inactive

How did O=C1Nc2ccc(F)cc2C12Nc1ccccc1-c1nnc(SCc3ccccc3)nc1O2 (configuration not stated) do in these assays?
Measles CPE: inactive; Insulin prom inh: 75; SDO1 yeast rescue: inactive

What do the screens show for `COc1ccc(NC(=O)N2CCCCC2)cc1`?
Measles CPE: inactive; Insulin prom inh: 80.0; SDO1 yeast rescue: inactive

Results for CCOC(=O)N1CCN(CC(O)COc2cc(C)ccc2C(C)C)CC1 (configuration not stated) ?
Measles CPE: 30; Insulin prom inh: inactive; SDO1 yeast rescue: inactive; ROMK mod: inactive

Results for COCc1nnc(NC(=O)CSc2ccccc2)s1 ?
Measles CPE: inactive; Insulin prom inh: inactive; SDO1 yeast rescue: inactive; ROMK mod: inactive

Results for COc1cc(C2C(C#N)=C(N)Oc3cc(O)ccc32)cc(OC)c1OC (configuration not stated) ?
Measles CPE: inactive; Insulin prom inh: inactive; SDO1 yeast rescue: inactive

Results for COc1cc2c(cc1OC)C(C)N(C(C)=O)CC2 (configuration not stated) ?
Measles CPE: inactive; Insulin prom inh: 81; SDO1 yeast rescue: inactive; ROMK mod: inactive

How did O=C(CNC(=O)C12CC3CC(CC(C3)C1)C2)N1CCN(S(=O)(=O)/C=C/c2ccccc2)CC1 do in these assays?
Measles CPE: inactive; SDO1 yeast rescue: inactive

Results for O=C(OCC(=O)N1CCN(C(=O)c2ccco2)CC1)C1=COCCO1 ?
Measles CPE: 22.8; Insulin prom inh: inactive; SDO1 yeast rescue: inactive

What do the screens show for `CN1CCc2c(c3ccccc3n2Cc2ccccc2)C1`?
Measles CPE: inactive; SDO1 yeast rescue: inactive

How did Cc1nc(N/N=C/c2ccc(O)cc2)c2cnn(-c3ccccc3)c2n1 do in these assays?
Insulin prom inh: 88.9; ROMK mod: inactive

Results for COCc1nnc(NC(=O)CSc2ccc(C)cc2)s1 ?
Measles CPE: 23; Insulin prom inh: inactive; SDO1 yeast rescue: inactive

What do the screens show for `COc1ccccc1NC(=O)COC(=O)/C=C/c1ccc2c(c1)OCO2`?
ROMK mod: inactive

How did Cc1ccc(C)c2c3c([nH]c12)-c1nonc1CC3 do in these assays?
Measles CPE: 74.3; Insulin prom inh: inactive; SDO1 yeast rescue: inactive; ROMK mod: inactive

Results for CN1C(=O)C(O)(CC(=O)c2ccccn2)c2cc(Br)ccc21 (configuration not stated) ?
Measles CPE: inactive; Insulin prom inh: inactive; SDO1 yeast rescue: inactive

What do the screens show for `O=C(Nc1nc2ccccc2s1)C1CC(=O)N(c2ccccc2)C1` (configuration not stated)?
Measles CPE: inactive; Insulin prom inh: inactive; SDO1 yeast rescue: inactive

How did O=C(Cc1ccccc1)NCc1ccc2c(c1)OCO2 do in these assays?
Measles CPE: inactive; Insulin prom inh: inactive; SDO1 yeast rescue: inactive; ROMK mod: inactive

What do the screens show for `CSc1nc2ccccc2n1C(=O)Oc1ccccc1`?
Measles CPE: inactive; Insulin prom inh: 87; SDO1 yeast rescue: inactive

What do the screens show for `O=C(Cc1cccs1)Nc1nc2c(s1)CCCC2`?
Measles CPE: 93; Insulin prom inh: inactive; SDO1 yeast rescue: inactive

What do the screens show for `COc1cccc(-c2nnc(NC(=O)c3ccc(Cl)s3)o2)c1`?
Measles CPE: inactive; Insulin prom inh: inactive; SDO1 yeast rescue: inactive; ROMK mod: 1.94

Results for CN(C)C(=O)CN(c1ccc2c(c1)OCO2)S(C)(=O)=O ?
Measles CPE: inactive; Insulin prom inh: 71.4; SDO1 yeast rescue: inactive

How did O=[N+]([O-])c1ccc(N2CCN(S(=O)(=O)c3ccccc3)CC2)cc1NCc1ccco1 do in these assays?
Measles CPE: inactive; SDO1 yeast rescue: inactive

Results for CC(C)CN(CC(C)C)C(=O)Nc1cccc([N+](=O)[O-])c1 ?
ROMK mod: inactive

How did COc1ccc(NC(=O)C2CC(=O)N/C(=N/NC(=O)c3ccc(Cl)cc3)S2)cc1 (configuration not stated) do in these assays?
ROMK mod: inactive

What do the screens show for `C=CCN1C(=O)C(C)(C)N(C(C)=O)c2ccccc21`?
Measles CPE: 20; Insulin prom inh: inactive; SDO1 yeast rescue: inactive; ROMK mod: inactive

Results for COc1ccc(/C=C/C(=O)c2cc(Br)ccc2O)cc1OC ?
ROMK mod: inactive

How did O=C(NCCN1CCCCC1)c1c(O)c2ccccc2[nH]c1=O do in these assays?
Measles CPE: inactive; Insulin prom inh: inactive; SDO1 yeast rescue: inactive; ROMK mod: inactive
